Laboratory results as given in the supplement of paper PMC9492666.

How the values were obtained:
HCC1937 = experiment: relative cell viability, compound + erastin, vs DMSO (fraction of DMSO control); higher = less growth inhibition; conditions: 72 h
MDA-MB-231 = experiment: as above; conditions: 72 h
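Note: viability read by CCK-8 kit in 96-well plates, part of a combination screen pairing lipid-metabolism-targeting compounds with erastin.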

Structure (SMILES)	relative cell viability (HCC1937)	relative cell viability (MDA-MB-231)
CC(O)(CC(=O)O)CC(=O)O [Meglutol] + CCOc1ccccc1-n1c(C(C)N2CCN(C(=O)COc3ccc(Cl)cc3)CC2)nc2ccccc2c1=O [erastin]	0.708	0.67
Nc1ccc(O)c(C(=O)O)c1 [Mesalamine] + CCOc1ccccc1-n1c(C(C)N2CCN(C(=O)COc3ccc(Cl)cc3)CC2)nc2ccccc2c1=O [erastin]	0.772	0.585
COC(=O)c1sccc1S(=O)(=O)Nc1ccc(Nc2ccccc2)cc1OC + CCOc1ccccc1-n1c(C(C)N2CCN(C(=O)COc3ccc(Cl)cc3)CC2)nc2ccccc2c1=O [erastin]	0.529	1.1
O=C(O)c1cccc(N=Nc2c(O)[nH]c3ccc(S(=O)(=O)NCc4ccc(F)cc4)cc23)c1 + CCOc1ccccc1-n1c(C(C)N2CCN(C(=O)COc3ccc(Cl)cc3)CC2)nc2ccccc2c1=O [erastin]	0.544	0.636
COc1ccc(C(=O)/C=C/c2ccccc2)cc1 [4'-Methoxychalcone] + CCOc1ccccc1-n1c(C(C)N2CCN(C(=O)COc3ccc(Cl)cc3)CC2)nc2ccccc2c1=O [erastin]	0.54	0.54
CC(C)c1c(C(=O)Nc2ccccc2)c(-c2ccccc2)c(-c2ccc(F)cc2)n1CC[C@@H](O)C[C@@H](O)CC(=O)O [Atorvastatin Calcium] + CCOc1ccccc1-n1c(C(C)N2CCN(C(=O)COc3ccc(Cl)cc3)CC2)nc2ccccc2c1=O [erastin]	0.357	0.337
COc1cccc(-n2c(=O)[nH]c3cc(Cl)n(-c4ccc(-c5cccc(OC)c5O)cc4)c3c2=O)c1 + CCOc1ccccc1-n1c(C(C)N2CCN(C(=O)COc3ccc(Cl)cc3)CC2)nc2ccccc2c1=O [erastin]	0.66	0.852
